40 molecules from PubChem BioAssay (EPA / NIEHS) can be followed below.

Active and inactive are the calls of the source. The calls were made as follows: active = hit-call score of the fitted dose curve at least 0.9, where 1 is the maximum; inactive = score below 0.9.

The assay can be described thus: BSK_4H_Eotaxin3: BioMAP Diversity Plus: 4H Assay for Eotaxin 3 Biomarker Activity (AID 2283000). Conditions: primary human endothelial cells (HUVEC); actives raise or lower the signal. As for the experimental part: BSK_4H is a cell-based, multiplexed-readout assay that uses umbilical vein endothelium, a human vascular primary cell, with measurements taken at 24 hours after chemical dosing in a 96-well plate.BSK_4H_Eotaxin3 is an assay component measured in the BSK_4H assay. It measures Eotaxin-3 antibody related to regulation of gene expression using ELISA technology.Data from the assay component BSK_4H_Eotaxin3 was analyzed into 1 assay endpoint. This assay endpoint, BSK_4H_Eotaxin3, was analyzed with bidirectional fitting relative to DMSO as the negative control and baseline of activity. Using a type of binding reporter, gain or loss-of-signal activity can be used to understand changes in the signaling as they relate to the gene CCL26. Furthermore, this assay endpoint can be referred to as a primary readout, because this assay has produced multiple assay endpoints where this one serves a signaling function. To generalize the intended target to other relatable targets, this assay endpoint is annotated to the cytokine intended target family, where the subfamily is chemotactic factor.
The levels of cell surface (or secreted, indicated by the prefix "s") biomarker endpoints were measured by ELISA. Overt cytotoxicity to cells in confluent adherent cultures (all systems other than the BT system) was assessed by measuring total protein levels using sulforhodamine B (SRB) staining in parallel cultures at the time of biomarker measurements, indicated as SRB endpoints. For proliferation assays for adherent cell types, individual cell types are cultured at sub-confluence and relative cell numbers quantified by SRB staining at time points optimized for each system (48 h: 3C and CASM3C systems; 72 h: BT and HDF3CGF systems; 96 h: SAg system). SRB was performed by staining cells with 0.1% SRB after fixation with 10% TCA and reading wells at 560 nm.Viability and proliferation of PBMC (T cells) was quantified by Alamar Blue reduction for the SAg and BT systems. For PBMC viability (referred to as PBMC Cytotoxicity within the assay endpoint names), cells were plated (75,000/well in a 96-well plate) and then chemical samples added for 1 h before addition of activators, SEB and TSST-1 (20 ng/mL final concentration each). Cells were incubated for 90 h. Then, Alamar Blue (20 uL/well) (Invitrogen, Cat DAL1100) was added for 6 h, and the plates were read with a fluorescence microplate reader at 546/580 nm (excitation/emission). For PBMC proliferation, cells were plated and activated as above but incubated for only 16 h prior to addition of Alamar Blue. Plates were read after 6 h.
Turning to `O=C(O)c1ccccc1C(=O)OCc1ccccc1`, the result was inactive. Regarding `C[C@]12CC[C@@H]3c4ccc(O)cc4CC[C@H]3[C@@H]1CCC2=O`, the result was inactive. Take `Cc1ccc(C(C)C)cc1`: the outcome was inactive. On to `CCCCCCCC[Si](OCC)(OCC)OCC`, for which the AC50 (as a rule, the midpoint of the concentration-response curve, whichever way the signal moves) was 30.9 µM (active). For `O=C1c2ccccc2C(=O)N1CCc1noc(-c2ccc(CN3CCCCCC3)s2)n1`, the result was inactive. Take `CCCCOC(=O)c1ccc(O)cc1`: the result was inactive. Same read-out and setting: next, `O=C(O)Cn1c(=O)n(Cc2ccc(Br)cc2F)c(=O)c2ccc(Cl)cc21`: “inactive”. Turning to `Cc1c2ccccc2c(C)c2c1ccc1ccccc12`, the AC50 is 28.6 µM (active). Take `CCN(Cc1cccnc1)C(=O)c1cccc(Cl)c1[C@]1(C)C(=O)N(Cc2ccc(OC)cc2OC)c2ccc(Cl)cc21`: the AC50 is 11.4 µM (active). For `c1ccc(C[n+]2cccc3ccccc32)cc1`, the result was inactive. Same read-out and setting: next, `Oc1ccccc1`: “inactive”; `CC[C@@H]1C[C@H](N(Cc2cc(C(F)(F)F)cc(C(F)(F)F)c2)C(C)=O)c2cc(C(F)(F)F)ccc2N1C(=O)OC(C)C`: “inactive”. For `C[C@]12CC[C@@H]3c4ccc(O)cc4CC[C@H]3[C@@H]1CC[C@H]2O`, the AC50 was 25 µM (active).

In the case of `CCOC(=O)O[C@H](C)OC(=O)c1ccc2c(c1)cc(C(=O)NC1CCN(C(C)C)CC1)n2Cc1cc(-c2ccc(Cl)s2)on1`, the AC50 is 8.87 µM (active). `NCc1cccc(C2CCN(C(=O)c3ccc(C#Cc4ccccc4F)o3)CC2)c1`: the AC50 is 15.8 µM (active).

For `COc1cccc([C@H](O)C2CCN(CCc3ccc(F)cc3)CC2)c1OC`, the outcome was inactive. Still for that read-out and setting: for `c1ccc2n[nH]nc2c1` the value was “inactive”; for `CCCCCCCCN(C)CCCCCCCC`, “inactive”; for `O=C1CCC(C2CCCCC2)CC1`, “inactive”. For `CCO[Si](CCCNC(N)=O)(OCC)OCC`, the outcome was inactive. On to `Cc1cc2c(cc1C(F)(F)F)N(C(=O)Nc1ccc(Oc3cccnc3C)nc1)CC2`, for which the outcome was inactive. Still for that read-out and setting: next, `Cc1ncc(CO)c(CO)c1O`: “inactive”. `Cc1cc(F)ccc1-c1cc(N2CC[C@@H](O)[C@H]2CO)ncc1N(C)C(=O)C(C)(C)c1cc(C(F)(F)F)cc(C(F)(F)F)c1`: the AC50 was 12.5 µM (active). For `CC(C)(c1cc(Br)c(O)c(Br)c1)c1cc(Br)c(O)c(Br)c1`, the AC50 was 30.1 µM (active).

As to `CN1C(=O)N(c2ccccc2Br)Cc2cnc(Nc3ccc4c(c3)OCC(CO)O4)nc21` (stereo not given), the AC50 is 9.49 µM (active). For `Cc1oc2c(NC(=O)c3c(Cl)cccc3Cl)cccc2c1C(C)(C)O`, the AC50 was 7.04 µM (active). The same measure, in the same setting: for `Clc1ccccc1C(c1ccccc1)(c1ccccc1)n1ccnc1` the value was 31.3 µM (active). For the molecule `CC1(C)NC(=O)N(c2ccc([N+](=O)[O-])c(C(F)(F)F)c2)C1=O`, the outcome was inactive. The same measure, in the same setting: next, `Clc1cc(Cl)c2c(c1)N=C1CCCCCN1C2`: “inactive”. As to `OC12N=C(c3ccccc3)SC1Cc1cc(Cl)ccc12` (stereo not given), the AC50 is 20 µM (active). For `c1ccc2ccccc2c1`, the result was inactive. Regarding `COc1cc(C(=O)NC2CCN(C)CC2)ccc1Nc1ncc2c(n1)N(C1CCCC1)CC(F)(F)C(=O)N2C`, the AC50 is 14.6 µM (active).

Regarding `CC/C(=C(/CC)c1ccc(O)cc1)c1ccc(O)cc1`, the AC50 was 27.6 µM (active).

On to `O=C(O)Cc1cc(I)c(Oc2ccc(O)c(I)c2)c(I)c1`, for which the AC50 is 31.3 µM (active).

As to `CC(C)(C)c1cc(/C=C2\SC(N)=NC2=O)cc(C(C)(C)C)c1O`, the AC50 was 30.4 µM (active).

As for `O=c1ccc2ccccc2o1`, the outcome was inactive. Take `O=C(Nc1ccc(Cl)cc1)Nc1ccc(Cl)c(Cl)c1`: the AC50 was 2.4 µM (active). On to `CCCCCCCCOc1ccc(C(=O)c2ccccc2)c(O)c1`, for which the result was inactive. In the case of `O=c1c(-c2ccc(O)cc2)coc2cc(O)cc(O)c12`, the AC50 is 29.1 µM (active). Consider `CC(C)(O)c1ccc(CNC(=O)c2cccnc2Oc2ccc3nonc3c2)cc1`, for which the outcome was inactive.
